Structures can show the parent of a compound that is named as a salt. Unmarked numbers belong to inactive results.
What was measured:
Conditions in all cases: 20 µM
[1] = system: Salmonella enterica typhimurium; assay: growth AUC normalised to DMSO control (fraction of control); higher = less growth inhibition, active = hit call of the paper
How it was run: (§1)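 Hemin and NAD were added to the medium for Haemophilus parainfluenzae. All pathogens, after two anaerobic passages, were inoculated at a starting OD578 of 0.01 into pre-reduced mGAM plates with 20 μM compound and 1% DMSO under breathable seals, and OD578 was read hourly for 24 h in three biological replicates. AUC of each growth curve was obtained with the trapezoidal rule up to the exponential-to-stationary transition and normalised to DMSO controls from the same plate.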

Shigella flexneri = assay: as above
How it was run: as §1

Vibrio cholerae = assay: as above
How it was run: as §1

[2] = system: Yersinia pseudotuberculosis; assay: as above
How it was run: as §1

P. vulgatus RND KO = assay: growth AUC normalised to DMSO control (median) (fraction of control); higher = less growth inhibition, active = hit call of the paper
How it was run: (§2)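 Anaerobic growth was tracked hourly at OD578 for 24 h in 96-well plates of mGAM seeded at OD578 0.01 with each approved-drug library compound at 20 μM and 1% DMSO. Strains had first been passaged twice overnight without oxygen. Three biological replicates were run. The reported median is the area under the curve, calculated by the trapezoidal rule on curves truncated at entry into stationary phase and normalised to vehicle wells on the same plate.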

P. vulgatus WT = assay: as above
How it was run: as §2

[3] = system: S. enterica typhimurium WT; assay: as above
How it was run: as §2

[4] = system: S. enterica typhimurium tolC KO; assay: as above
How it was run: as §2
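Wherever growth AUC normalised to DMSO control (median) is given: active when median AUC fell below 0.1.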

| SMILES | growth AUC normalised to DMSO control [1] | growth AUC normalised to DMSO control (Shigella flexneri) | growth AUC normalised to DMSO control (Vibrio cholerae) | growth AUC normalised to DMSO control [2] | growth AUC normalised to DMSO control (P. vulgatus RND KO) | growth AUC normalised to DMSO control (P. vulgatus WT) | growth AUC normalised to DMSO control [3] | growth AUC normalised to DMSO control [4] |
| --- | --- | --- | --- | --- | --- | --- | --- | --- |
| CCCC1O[C@@H]2C[C@H]3[C@@H]4CCC5=CC(=O)C=C[C@]5(C)[C@H]4[C@@H](O)C[C@]3(C)[C@]2(C(=O)CO)O1 (stereo not given in full) [Budesonide] | 0.978 | 0.995 | 0.987 | 0.989 | 0.968 | 0.999 | 0.991 | 0.984 |
| CCCCN1CCCCC1C(=O)Nc1c(C)cccc1C (stereo not given) [Bupivacaine hydrochloride] | 1.04 | 0.973 | 0.998 | 0.973 | 1.01 | 0.998 | 0.998 | 0.985 |
| O=C(O)Cc1cc(I)c(Oc2ccc(O)c(I)c2)c(I)c1 [Tiratricol] | 0.971 | 0.949 | 0.919 | 0.984 | 0.817 | 0.824 | 1.01 | 0.993 |
| C#C[C@]1(O)CC[C@H]2[C@@H]3[C@H](C)CC4=C(CCC(=O)C4)[C@H]3CC[C@@]21C [Tibolone] | 0.999 | 0.971 | 0.974 | 1 | 0.963 | 0.994 | 1 | 0.986 |
| CN[C@@H]1[C@@H](O)[C@@H](O[C@@H]2[C@@H](O)[C@H](O[C@H]3OC(CN)=CC[C@H]3N)[C@@H](N)C[C@H]2N)OC[C@]1(C)O [Sisomicin sulfate] | 1 | 0.986 | 0.996 | 0.982 | 0.994 | 1 | 1 | 1.01 |
| CCCCC(CC)CNC(=N)NC(=N)NCCCCCCNC(=N)NC(=N)NCC(CC)CCCC (stereo not given) [Alexidine dihydrochloride] | 0.981 | 0.833 (active) | 0.924 | 0.731 (active) | 0.0131 (active) | 0.00943 (active) | 0.977 | 0.964 |
| CC(C)(C)NC[C@H](O)COc1nsnc1N1CCOCC1 [Timolol maleate salt] | 0.981 | 1.01 | 1.01 | 0.987 | 1.01 | 1.01 | 0.999 | 0.999 |
| Nc1ccc(O)c(C(=O)O)c1 [Mesalamine] | 1.01 | 1.02 | 1.02 | 1.03 | 1 | 1.03 | 0.998 | 1.01 |
| c1ccc([C@H]2CN3CCSC3=N2)cc1 [Levamisole hydrochloride] | 0.99 | 0.967 | 0.981 | 1 | 1.03 | 1.01 | 1 | 1 |
| COC(=O)C1=C(C)NC(C)=C(C(=O)OCCN(C)Cc2ccccc2)C1c1cccc([N+](=O)[O-])c1 (stereo not given) [Nicardipine hydrochloride] | 1 | 1.01 | 0.966 | 1 | 1.02 | 0.977 | 1.01 | 0.901 |
| CCN(CC)CCNC(=O)c1ccc(N)cc1 [Procainamide hydrochloride] | 0.994 | 0.99 | 0.999 | 1 | 1.02 | 1.03 | 1 | 1 |
| CNS(=O)(=O)Cc1ccc2[nH]cc(CCN(C)C)c2c1 [Sumatriptan succinate] | 0.996 | 0.967 | 0.988 | 1 | 1.03 | 1.01 | 1.01 | 1 |
| CN1CCCC(CC2c3ccccc3Sc3ccccc32)C1 (stereo not given) [Metixene hydrochloride] | 0.987 | 1 | 0.944 | 1 | 0.774 | 0.704 | 1.01 | 0.923 |
| CCc1nc(N)nc(N)c1-c1ccc(Cl)cc1 [Pyrimethamine] | 0.915 (active) | 0.851 (active) | 0.908 | 0.932 | 0.57 | 0.288 | 0.93 | 0.66 |
| Cc1ccccc1OCC(O)CO (stereo not given) [Mephenesin] | 0.999 | 1 | 0.999 | 0.994 | 1.01 | 1.01 | 1 | 1 |
| CC(NCCc1ccc(O)cc1)C(O)c1ccc(O)cc1 (stereo not given) [Ritodrine hydrochloride] | 1.01 | 1.02 | 0.999 | 1 | 1 | 1.01 | 1 | 0.997 |
| C=CCc1ccccc1OCC(O)CNC(C)C (stereo not given) [Alprenolol hydrochloride] | 1.01 | 1.06 | 1.04 | 1.01 | 1.07 | 1.08 | 0.995 | 0.997 |
| COC(=O)[C@@H]1[C@H]2C[C@H]3c4[nH]c5ccccc5c4CCN3C[C@@H]2CC[C@@H]1O [Yohimbine hydrochloride] | 0.984 | 0.958 | 0.969 | 1 | 0.984 | 1.01 | 1 | 1 |
| Cc1ccc(N(CC2=NCCN2)c2cccc(O)c2)cc1 [Phentolamine hydrochloride] | 1.03 | 1.01 | 1.02 | 0.975 | 1 | 0.991 | 0.999 | 0.99 |
| CN(C)CCC(c1ccc(Br)cc1)c1ccccn1 (stereo not given) [Brompheniramine maleate] | 0.99 | 1 | 1.02 | 1 | 0.994 | 0.995 | 0.977 | 0.856 |
| COc1nc(C)nc(Cl)c1NC1=NCCN1 [Moxonidine] | 1.01 | 1.03 | 1.04 | 1.02 | 0.994 | 0.995 | 1 | 0.999 |
| CNCCC(Oc1ccc(C(F)(F)F)cc1)c1ccccc1 (stereo not given) [Fluoxetine hydrochloride] | 0.996 | 1 | 0.975 | 0.991 | 0.991 | 0.997 | 1.01 | 0.934 |
| Cc1cc(-c2ccccc2)nnc1NCCN1CCOCC1 [Minaprine dihydrochloride] | 0.997 | 1.01 | 1.02 | 1 | 1 | 0.998 | 1 | 0.998 |
| CC(C(=O)O)c1ccc2c(c1)Cc1cccnc1O2 (stereo not given) [Pranoprofen] | 0.999 | 0.976 | 0.993 | 1.01 | 1.04 | 1.04 | 1.01 | 1 |
| CN(C)CCOC(c1ccc(Cl)cc1)c1ccccn1 (stereo not given) [Carbinoxamine maleate salt] | 1.01 | 1.08 | 1.04 | 0.989 | 1.07 | 1.09 | 1 | 0.997 |
| CCc1c2c(nc3ccc(OC(=O)N4CCC(N5CCCCC5)CC4)cc13)-c1cc3c(c(=O)n1C2)COC(=O)[C@]3(O)CC [Irinotecan hydrochloride trihydrate] | 0.999 | 1.01 | 1.01 | 0.998 | 1 | 1.1 | 1 | 0.986 |
| Cn1c(=O)c2c(ncn2CC(=O)O)n(C)c1=O [Acefylline] | 0.979 | 0.987 | 0.98 | 0.987 | 0.987 | 0.996 | 0.996 | 1.01 |
| N[C@H]1CONC1=O [(S,-) Cycloserine] | 1.01 | 1.03 | 1.04 | 1.04 | 0.897 | 0.954 | 0.997 | 0.996 |
| COc1ccc(Cl)cc1C(=O)NCCc1ccc(S(=O)(=O)NC(=O)NC2CCCCC2)cc1 [Glibenclamide] | 0.984 | 1.02 | 1.03 | 1.01 | 0.953 | 0.956 | 1.01 | 1 |
| CCN1CCCC1CNC(=O)c1cc(S(N)(=O)=O)ccc1OC (stereo not given) [Sulpiride] | 0.99 | 1 | 1.01 | 1.02 | 0.992 | 1.01 | 1 | 0.999 |

Source: the supplement of paper PMC12350171
